Assay results as given in PubChem BioAssay (Tox21).
Records with an inconclusive call do not appear. A number with no mark means an inactive call. Calls come from the whole dose curve; as a rule, active = well fitted curve in the direction sought with a large enough effect in the repeat runs; inconclusive = weak or mixed curves; inactive = no such curve, though single readings can be large; an effect the other way counts as inactive or inconclusive.

Assay: A CellTox Green Cytotoxicity Assay to monitor cytotoxicity in HepG2 cells - 40 hour (AID 1224879); note: nearly all actives have a fitted effect of over 40% in size
Details: CellTox Green fluorescence; series mostly up to 76.8 µM; cytotoxicity increase: at the top concentration
Summary of the method: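 HepG2, 600 cells/well premixed w/ CellTox Green; 5 h settle, 37 C/5% CO2; pintool cpd add (DMSO); 37 C, 40 h; fluorescence read at 0, 8, 16, 24, 32, 40 h.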
% is set by controls: 0 for no effect and ±100 for the full control effect.

SMILES	cytotoxicity increase
COC(=O)C1CC(=O)C(C(=O)OC)CC1=O (configuration not stated)	-13.2% [at 6.97 µM]
CCCCCCCC/C=C\CCCCCCCC(=O)OCCCC	-13.9% [at 15.8 µM]
CCc1ccc(C=O)cc1	-0.191%
CC(C)CC(C)CC(C)CC(C)COC(=O)c1ccccc1C(=O)OCC(C)CC(C)CC(C)CC(C)C (configuration not stated)	3.06%
CC1=CCC(C(C)C)=CC1	0.312%
CCCC/C=C/C=C\C=O	14.7%
CCOC(=O)CC(=O)c1ccccc1	22.5%
CCCCCCCCOS(=O)(=O)O	-18.1%
CC(=O)/C=C/C1C(C)=CCC(C)C1(C)C (configuration not stated)	-8.58%
C[C@H](N)[C@H](O)c1cccc(O)c1	-6.71% [at 35.3 µM]
BrCCCCCBr	-10.8%
CCCCCCCCSCC	-4.17%
Cc1cccc2nccnc12	-11.2%
CNS(=O)(=O)CCc1ccc2[nH]cc(C3CCN(C)CC3)c2c1	-18.3% [at 35.3 µM]
CN(CCOc1ccc(NS(C)(=O)=O)cc1)CCc1ccc(NS(C)(=O)=O)cc1	-22.4% [at 35.3 µM]
Nc1ccc(S(=O)(=O)Nc2ccc(Cl)nn2)cc1	7.38% [at 35.3 µM]
O=C1c2ccccc2C(=O)N1CCl	-2.99%
O=C1CC(c2ccc(Cl)cc2)CC(=O)N1	-9.44% [at 35.3 µM]
N[C@@H](CCC(=O)N[C@@H](CS)C(=O)NCC(=O)O)C(=O)O	-8.24% [at 15.8 µM]
CN1CCN(CC(=O)N2c3ccccc3C(=O)Nc3cccnc32)CC1	-15.8% [at 6.97 µM]
O=C(Nc1ccc(Cl)c(Cl)c1)C1CC1	-23% [at 35.3 µM]
On1nnc2ccccc21	1.36%
CCCOC(=O)C(C)O (configuration not stated)	1.58%
CC(C)N(c1ccccc1)C(C)C	-7.95%
OCCC(F)(F)C(F)(F)C(F)(F)C(F)(F)C(F)(F)C(F)(F)C(F)(F)C(F)(F)F	0.88%
COC(=O)[C@@H]1[C@H]2C[C@H]3c4[nH]c5ccccc5c4CCN3C[C@@H]2CC[C@@H]1O	0.741% [at 35.3 µM]
CC(=O)OC(C)OC(=O)C(C)c1ccc(-c2ccccc2)c(F)c1 (configuration not stated)	11% [at 35.3 µM]
COc1ccc(S(=O)(=O)N2c3ccc(Cl)cc3[C@@](O)(c3ccccc3Cl)[C@H]2C(=O)N2CCC[C@@H]2C(N)=O)cc1OC	3.27% [at 35.3 µM]
CC(COC(C)(C)C)OCCCO (configuration not stated)	-5.3%
NS(=O)(=O)c1cc2c(cc1Cl)CN(C1CCCCC1)C2=O	3.46% [at 35.3 µM]

Assay: qHTS RealTime-Glo MT Cell Viability Assay in HEK293 cells - 0 hour (AID 1224880); note: top concentration of the series differs between compounds; nearly all actives have a fitted effect of over 45% in size
Details: RealTime-Glo luminescence; series mostly up to 76.8 µM; activity change, negative = cytotoxicity: at the top concentration
Summary of the method: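 Luminescence readout at each listed time point; HEK293, 600 cells/well, RealTime-Glo MT reagent added with cells; compounds pinned (23 nL in DMSO) after 5 h at 37 C; continuous culture at 37 C.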

SMILES	activity change, negative = cytotoxicity
CC1(C)S[C@@H]2[C@H](N=CN3CCCCCC3)C(=O)N2[C@H]1C(=O)O	11.3% [at 35.3 µM]
COC(=O)C1CC(=O)C(C(=O)OC)CC1=O (configuration not stated)	2.08% [at 6.97 µM]
CCCCCCCC/C=C\CCCCCCCC(=O)OCCCC	-2.24% [at 15.8 µM]
CCc1ccc(C=O)cc1	8.62%
CC(C)CC(C)CC(C)CC(C)COC(=O)c1ccccc1C(=O)OCC(C)CC(C)CC(C)CC(C)C (configuration not stated)	9.21%
CC1=CCC(C(C)C)=CC1	-1.99%
CCCC/C=C/C=C\C=O	-7.32%
CCOC(=O)CC(=O)c1ccccc1	0.168%
CCCCCCCCOS(=O)(=O)O	5.53%
CC(=C(CCOC(=O)C(C)C)SSC(CCOC(=O)C(C)C)=C(C)N(C=O)Cc1cnc(C)nc1N)N(C=O)Cc1cnc(C)nc1N	1.12% [at 35.3 µM]
CC(=O)/C=C/C1C(C)=CCC(C)C1(C)C (configuration not stated)	-5.5%
C[C@H](N)[C@H](O)c1cccc(O)c1	7.2% [at 35.3 µM]
BrCCCCCBr	16.9%
CCCCCCCCSCC	1.57%
Cc1cccc2nccnc12	22.7%
CNS(=O)(=O)CCc1ccc2[nH]cc(C3CCN(C)CC3)c2c1	-5.87% [at 35.3 µM]
C[C@@H]1O[C@@H](O[C@@H]2[C@@H](O)[C@H](OCCc3ccc(O)c(O)c3)O[C@H](CO[C@@H]3O[C@H](CO)[C@@H](O)[C@H](O)[C@H]3O)[C@H]2OC(=O)/C=C/c2ccc(O)c(O)c2)[C@H](O)[C@H](O)[C@H]1O	-5.7%
CN(CCOc1ccc(NS(C)(=O)=O)cc1)CCc1ccc(NS(C)(=O)=O)cc1	27.3% [at 35.3 µM]
Nc1ccc(S(=O)(=O)Nc2ccc(Cl)nn2)cc1	0.473% [at 35.3 µM]

SMILES	activity change, negative = cytotoxicity
O=C1c2ccccc2C(=O)N1CCl	-1.65%
O=C1CC(c2ccc(Cl)cc2)CC(=O)N1	0.0706% [at 35.3 µM]
N[C@@H](CCC(=O)N[C@@H](CS)C(=O)NCC(=O)O)C(=O)O	8.63% [at 15.8 µM]
CN1CCN(CC(=O)N2c3ccccc3C(=O)Nc3cccnc32)CC1	7.23% [at 6.97 µM]
O=C(Nc1ccc(Cl)c(Cl)c1)C1CC1	-1.65% [at 35.3 µM]
On1nnc2ccccc21	0.663%
CCCOC(=O)C(C)O (configuration not stated)	-16.2%
CCC(C)NC(N)=O (configuration not stated)	-4.45%
CC(C)N(c1ccccc1)C(C)C	9.96%
OCCC(F)(F)C(F)(F)C(F)(F)C(F)(F)C(F)(F)C(F)(F)C(F)(F)C(F)(F)F	-2.93%
CC(C)=CCOC(=O)c1ccccc1	2.05%
CC(=O)NCc1c(I)c(NC(C)=O)c(I)c(C(=O)O)c1I	2.92% [at 35.3 µM]
COC(=O)[C@@H]1[C@H]2C[C@H]3c4[nH]c5ccccc5c4CCN3C[C@@H]2CC[C@@H]1O	1.14% [at 35.3 µM]
CC(=O)OC(C)OC(=O)C(C)c1ccc(-c2ccccc2)c(F)c1 (configuration not stated)	6.37% [at 35.3 µM]
COc1ccc(S(=O)(=O)N2c3ccc(Cl)cc3[C@@](O)(c3ccccc3Cl)[C@H]2C(=O)N2CCC[C@@H]2C(N)=O)cc1OC	-6.86% [at 35.3 µM]
CC(COC(C)(C)C)OCCCO (configuration not stated)	9.18%
NS(=O)(=O)c1cc2c(cc1Cl)CN(C1CCCCC1)C2=O	5.57% [at 35.3 µM]
CC(=O)NCCCCCC(=O)O	-4.22% [at 35.3 µM]
